Data published in the supplement of paper PMC10849652.
Targets with a hit are over-represented here; the source holds about 7,900 in all. About 0.6% of all pairs of compound and target were hits.

Tests used:
Experiment in all cases: log2 fold change, soluble protein after heating vs DMSO (PISA); higher = thermal stabilisation; K562 cells, 10 uM, 30 min; active = over 0.2 and 3.5 SD of the protein, either way, in both replicates (recomputed)
erlotinib = compound: C#Cc1cccc(Nc2ncnc3cc(OCCOC)c(OCCOC)cc23)c1 [erlotinib]
In short: (§1)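 Thermal stability values are relative to control samples and come from duplicates. They are expressed as log2 fold changes. For measurement, K562 cells (2×10^6 cells/mL) received 10 μM compound for 30 min, and aliquots were heated for 3 min over 48°C-58°C, pooled, and extracted at 4°C in PBS with 0.5% NP-40. Soluble protein, the supernatant after 21,000xg for 90 min, was quantified by TMTpro 16plex LC-MS/MS with equalised channel sums.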

[1] = compound: C/C(=N\NC(=O)C1=CC(=CC=C1)S(=O)(=O)N2CCOCC2)/C3=C(C=CC(=C3)Cl)O
In short: as §1

[2] = compound: C1=CC(=C(C=C1Cl)C2=NC3=NC=CN=C3C(=N2)NC4=CC=NC=C4)F
In short: as §1

[3] = compound: C1=CC(=CC=C1C2=NC3=C(N2)C=C(C=C3)C(=O)N)OC4=CC=C(C=C4)Cl
In short: as §1

[4] = compound: C1=CC2=C(C=CC(=C2)/C=C\3/C(=O)NC(=NCC4=CC=CS4)S3)N=C1
In short: as §1

[5] = compound: C1=CC2=NC=CN=C2C=C1/C=C/3\C(=O)NC(=O)S3
In short: as §1

[6] = compound: C1=CC=C(C=C1)C2=NC(=C(N2)C3=CC=NC=C3)C4=CC(=C(C=C4)Cl)O
In short: as §1

[7] = compound: C1=CC=C2C(=C1)C3=NNC4=CC=CC(=C43)C2=O
In short: as §1

[8] = compound: C1CCN(C1)C(=O)NC2=CC=CC(=C2)NC3=NC=C(C(=N3)NCCC4=CN=CN4)Br
In short: as §1

[9] = compound: C1CN(CCC1(CC2=CC=C(C=C2)Cl)N)C3=NC=NC4=C3C=CN4
In short: as §1

Measured: log2 fold change

XRCC6 (UniProt P12956)
inactive: erlotinib 0.025 | [1] 0.103 | [2] 0.093 | [3] 0.011 | [4] 0.065 | [5] 0.031 | [6] -0.023 | [7] -0.036 | [8] -0.043 | [9] -0.025

USP48 (UniProt Q86UV5)
inactive: erlotinib 0.228 | [3] -0.112 | [5] 0.007

UBXN10 (UniProt Q96LJ8)
inactive: erlotinib -0.036 | [2] 0.004 | [3] 0.048 | [5] -0.068 | [6] -0.077 | [8] -0.101 | [9] 0.128

UBIAD1 (UniProt Q9Y5Z9)
inactive: erlotinib 0.101 | [1] -0.052 | [3] 0.04 | [4] 0.194 | [5] -0.036 | [6] 0.259 | [8] 0 | [9] 0.094
active: [7] 0.297

WDR75 (UniProt Q8IWA0)
Chain of UniProt Q8IWA0 (Q8IWA0 whole entry, looked up): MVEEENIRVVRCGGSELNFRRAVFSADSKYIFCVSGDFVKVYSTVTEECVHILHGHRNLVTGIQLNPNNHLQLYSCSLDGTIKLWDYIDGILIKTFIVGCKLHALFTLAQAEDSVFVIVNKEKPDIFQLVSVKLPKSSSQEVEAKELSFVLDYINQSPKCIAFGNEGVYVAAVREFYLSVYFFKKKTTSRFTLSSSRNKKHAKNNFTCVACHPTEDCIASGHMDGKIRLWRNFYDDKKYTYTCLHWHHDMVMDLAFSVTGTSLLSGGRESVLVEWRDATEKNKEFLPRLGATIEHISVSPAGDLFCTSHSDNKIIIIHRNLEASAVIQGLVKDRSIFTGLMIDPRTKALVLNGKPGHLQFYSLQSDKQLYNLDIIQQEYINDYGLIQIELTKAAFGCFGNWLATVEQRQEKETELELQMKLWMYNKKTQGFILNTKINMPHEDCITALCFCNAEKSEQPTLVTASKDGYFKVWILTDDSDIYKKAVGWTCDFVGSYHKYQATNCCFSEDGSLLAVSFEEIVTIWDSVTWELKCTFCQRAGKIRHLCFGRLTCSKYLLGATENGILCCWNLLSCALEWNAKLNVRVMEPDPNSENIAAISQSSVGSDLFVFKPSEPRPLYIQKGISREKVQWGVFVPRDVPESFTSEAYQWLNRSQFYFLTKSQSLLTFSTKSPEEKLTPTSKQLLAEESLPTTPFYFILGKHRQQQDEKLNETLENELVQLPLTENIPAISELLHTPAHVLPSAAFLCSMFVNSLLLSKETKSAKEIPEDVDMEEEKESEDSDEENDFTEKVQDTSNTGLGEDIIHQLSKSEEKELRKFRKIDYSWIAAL
inactive: [1] -0.256 | [2] -0.592 | [4] 0.306 | [5] 0.091 | [6] -0.063 | [7] 0.042 | [8] -0.193 | [9] 0.021

TXNL4B (UniProt Q9NX01)
inactive: erlotinib 0.018 | [1] 0.007 | [3] -0.001 | [4] 0.088 | [5] 0.221 | [6] 0.008 | [7] 0.041 | [8] -0.005 | [9] -0.016

TRIQK (UniProt Q629K1)
inactive: [2] -0.023 | [5] 0.046 | [6] -0.077 | [8] -0.003 | [9] 0.097

U2AF1L5 (UniProt P0DN76)
active: erlotinib 1.29
inactive: [1] 0.031 | [3] 0.022 | [4] -0.159 | [5] 0.096 | [7] -0.005 | [8] 0.153 | [9] -0.207

TTC26
inactive: [5] 0.001 | [6] -0.005 | [8] 0.09 | [9] -0.062

UBXN8 (UniProt O00124)
inactive: [1] 0.056 | [2] 0.147 | [4] 0.141 | [5] -0.41 | [6] -0.149 | [7] -0.036 | [8] 0.167 | [9] -0.019

TUBA4A (UniProt C9JJQ8)
inactive: [5] 0.004 | [8] 0.142 | [9] -0.036

TRIM44 (UniProt Q96DX7)
Chain of UniProt Q96DX7 (Q96DX7 whole entry, looked up): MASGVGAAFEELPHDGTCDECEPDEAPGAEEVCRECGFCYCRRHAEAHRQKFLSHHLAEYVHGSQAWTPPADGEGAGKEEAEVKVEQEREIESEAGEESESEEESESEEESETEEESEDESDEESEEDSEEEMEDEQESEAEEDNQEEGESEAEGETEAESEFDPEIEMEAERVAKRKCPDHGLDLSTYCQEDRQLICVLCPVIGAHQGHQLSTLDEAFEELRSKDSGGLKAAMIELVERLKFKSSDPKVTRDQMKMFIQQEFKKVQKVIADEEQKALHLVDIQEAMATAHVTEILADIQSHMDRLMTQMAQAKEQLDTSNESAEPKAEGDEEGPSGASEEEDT
inactive: erlotinib 0.022 | [1] 0.1 | [3] 0.025 | [4] 0.028 | [5] 0.087 | [6] -0.061 | [7] -0.037 | [8] -0.023 | [9] -0.014

WDR46, A0A0G2JJL1
inactive: erlotinib -0.273 | [2] -0.741 | [3] -0.011 | [5] 0.027 | [8] 0.279 | [9] 0.114

UBAP2L (UniProt F8W726)
inactive: erlotinib 0.019 | [3] 0.004 | [5] -0.019 | [8] 0 | [9] 0.124

TUT4 (UniProt Q5TAX3)
Chain of UniProt Q5TAX3 (Q5TAX3 whole entry, looked up): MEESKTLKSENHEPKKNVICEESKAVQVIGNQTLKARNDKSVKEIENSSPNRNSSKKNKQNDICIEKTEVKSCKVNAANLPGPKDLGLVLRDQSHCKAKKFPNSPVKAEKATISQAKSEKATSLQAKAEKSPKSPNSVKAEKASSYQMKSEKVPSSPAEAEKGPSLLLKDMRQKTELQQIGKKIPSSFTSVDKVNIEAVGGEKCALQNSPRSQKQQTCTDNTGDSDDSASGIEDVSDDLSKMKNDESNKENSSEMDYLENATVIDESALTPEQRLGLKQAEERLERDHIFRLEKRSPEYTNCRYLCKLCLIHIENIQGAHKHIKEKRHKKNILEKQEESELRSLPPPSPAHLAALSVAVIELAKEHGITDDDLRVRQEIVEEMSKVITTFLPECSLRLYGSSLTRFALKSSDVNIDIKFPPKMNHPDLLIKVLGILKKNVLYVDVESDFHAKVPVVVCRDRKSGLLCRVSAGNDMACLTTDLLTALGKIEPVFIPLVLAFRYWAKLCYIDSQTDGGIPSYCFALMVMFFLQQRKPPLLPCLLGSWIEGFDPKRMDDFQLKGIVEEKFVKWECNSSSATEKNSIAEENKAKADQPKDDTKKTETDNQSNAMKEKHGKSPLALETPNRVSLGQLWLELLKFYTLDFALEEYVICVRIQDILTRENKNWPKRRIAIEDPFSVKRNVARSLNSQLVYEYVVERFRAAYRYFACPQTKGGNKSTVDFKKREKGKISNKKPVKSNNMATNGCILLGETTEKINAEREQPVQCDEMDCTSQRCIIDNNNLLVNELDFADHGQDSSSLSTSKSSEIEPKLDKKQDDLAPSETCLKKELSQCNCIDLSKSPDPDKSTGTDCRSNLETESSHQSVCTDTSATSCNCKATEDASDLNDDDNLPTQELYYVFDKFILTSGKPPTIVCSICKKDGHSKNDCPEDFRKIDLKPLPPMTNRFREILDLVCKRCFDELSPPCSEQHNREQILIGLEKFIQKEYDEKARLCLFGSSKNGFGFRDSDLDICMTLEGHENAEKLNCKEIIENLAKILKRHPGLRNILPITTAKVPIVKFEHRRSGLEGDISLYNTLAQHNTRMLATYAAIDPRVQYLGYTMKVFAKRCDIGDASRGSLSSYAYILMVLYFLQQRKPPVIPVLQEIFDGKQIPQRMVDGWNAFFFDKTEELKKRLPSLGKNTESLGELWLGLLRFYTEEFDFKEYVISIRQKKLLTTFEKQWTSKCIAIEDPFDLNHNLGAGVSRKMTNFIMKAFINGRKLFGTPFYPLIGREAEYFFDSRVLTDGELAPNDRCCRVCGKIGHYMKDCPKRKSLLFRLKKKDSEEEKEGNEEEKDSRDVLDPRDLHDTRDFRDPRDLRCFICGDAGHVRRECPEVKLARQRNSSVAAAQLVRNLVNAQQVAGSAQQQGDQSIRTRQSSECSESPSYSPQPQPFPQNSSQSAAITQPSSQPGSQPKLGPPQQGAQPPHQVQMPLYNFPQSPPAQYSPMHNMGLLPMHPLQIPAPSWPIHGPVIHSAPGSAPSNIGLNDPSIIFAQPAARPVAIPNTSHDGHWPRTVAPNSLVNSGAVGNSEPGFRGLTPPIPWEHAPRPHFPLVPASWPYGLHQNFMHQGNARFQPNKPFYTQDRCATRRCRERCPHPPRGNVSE
inactive: erlotinib 0.077 | [2] -0.231 | [3] 0.005 | [5] -0.011 | [6] 0.08 | [8] -0.015 | [9] -0.129

XAB2 (UniProt Q9HCS7)
inactive: [2] -0.223 | [6] 0.075

WARS1 (UniProt G3V3P2)
inactive: [5] 0.155

TRPT1 isoform 4 (UniProt Q86TN4)
inactive: erlotinib 0.021 | [1] 0.065 | [3] -0.08 | [4] 0.021 | [6] 0.043 | [7] -0.062

UNC119B (UniProt A6NIH7)
active: [6] 0.472 | [9] 0.454
inactive: erlotinib 0 | [1] 0.124 | [3] 0.316 | [4] 0.031 | [5] 0.001 | [7] 0.005 | [8] -0.012

WARS1 (UniProt G3V227)
inactive: [1] -0.08 | [2] 0.018 | [4] -0.159 | [5] 0.093 | [7] -0.178 | [8] 0.098 | [9] -0.089

UBE2D1 (UniProt P51668)
Chain of UniProt P51668 (P51668 whole entry, looked up): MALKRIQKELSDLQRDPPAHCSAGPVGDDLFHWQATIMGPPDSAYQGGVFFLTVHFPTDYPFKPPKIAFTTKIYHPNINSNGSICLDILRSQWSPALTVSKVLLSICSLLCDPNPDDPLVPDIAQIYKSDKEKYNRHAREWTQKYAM
inactive: erlotinib 0.098 | [1] 0.071 | [3] 0.068 | [4] 0.057 | [5] 0.023 | [6] 0.01 | [7] -0.096 | [8] 0.022 | [9] -0.162

TMEM8A (UniProt Q9HCN3)
inactive: erlotinib 0.046 | [3] -0.001 | [5] 0.02 | [6] 0.124 | [8] -0.014 | [9] 0.011

TRIM5 (UniProt Q9C035)
inactive: erlotinib -0.061 | [1] 0.075 | [2] 0.111 | [3] 0.162 | [4] 0.012 | [6] -0.182 | [7] 0.019 | [8] -0.077 | [9] -0.01

WDR4 isoform 3 (UniProt P57081)
inactive: [2] -0.144 | [5] 0.045

TOM1 (UniProt O60784)
inactive: erlotinib 0.082 | [2] 0.193 | [3] -0.037 | [5] 0.186 | [8] 0.022 | [9] -0.097

TMEM184C (UniProt Q9NVA4)
Chain of UniProt Q9NVA4 (Q9NVA4 whole entry, looked up): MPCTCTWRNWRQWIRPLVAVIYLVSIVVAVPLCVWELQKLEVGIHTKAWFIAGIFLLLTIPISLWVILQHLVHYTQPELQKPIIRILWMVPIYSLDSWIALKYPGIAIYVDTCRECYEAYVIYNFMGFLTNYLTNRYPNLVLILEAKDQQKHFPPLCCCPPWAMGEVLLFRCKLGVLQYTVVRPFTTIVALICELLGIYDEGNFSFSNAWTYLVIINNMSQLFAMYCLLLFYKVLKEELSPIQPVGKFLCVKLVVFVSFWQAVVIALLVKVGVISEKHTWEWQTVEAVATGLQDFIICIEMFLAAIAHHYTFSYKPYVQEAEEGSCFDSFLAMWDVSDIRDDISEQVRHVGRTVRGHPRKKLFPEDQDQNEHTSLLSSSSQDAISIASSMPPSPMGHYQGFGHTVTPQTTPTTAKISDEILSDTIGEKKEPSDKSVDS
inactive: [1] 0.04 | [2] -0.055 | [4] -0.05 | [5] -0.027 | [6] -0.047 | [7] -0.009 | [8] -0.092 | [9] -0.059

WARS1 (UniProt G3V339)
inactive: [2] -0.023

TSPAN13 (UniProt O95857)
Chain of UniProt O95857 (O95857 whole entry, looked up): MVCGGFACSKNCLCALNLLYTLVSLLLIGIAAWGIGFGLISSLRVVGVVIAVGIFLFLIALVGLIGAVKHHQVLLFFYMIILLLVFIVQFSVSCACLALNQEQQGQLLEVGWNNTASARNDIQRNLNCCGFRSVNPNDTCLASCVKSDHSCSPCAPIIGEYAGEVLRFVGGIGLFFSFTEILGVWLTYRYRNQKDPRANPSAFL
inactive: erlotinib 0.017 | [2] -0.058 | [3] 0.061 | [5] 0.075 | [6] -0.02 | [8] 0.065 | [9] 0.143

WARS1 (UniProt G3V277)
inactive: erlotinib 0.183 | [1] -0.032 | [3] -0.076 | [4] 0.25 | [5] 0.036 | [7] -0.014 | [8] 0.141 | [9] -0.008

UTP20 (UniProt O75691)
inactive: erlotinib -0.082 | [2] 0.053 | [3] -0.321 | [8] 0.061 | [9] 0.04

TVP23C (UniProt Q96ET8)
Chain of UniProt Q96ET8 (Q96ET8 whole entry, looked up): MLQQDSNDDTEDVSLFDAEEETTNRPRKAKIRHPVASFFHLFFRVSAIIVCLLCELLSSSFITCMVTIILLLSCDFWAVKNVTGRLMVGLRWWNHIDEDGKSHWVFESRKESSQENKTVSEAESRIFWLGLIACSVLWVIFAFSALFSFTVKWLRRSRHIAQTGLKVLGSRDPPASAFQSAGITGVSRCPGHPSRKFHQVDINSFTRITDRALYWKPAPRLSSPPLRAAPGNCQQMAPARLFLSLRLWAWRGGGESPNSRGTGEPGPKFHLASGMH
inactive: erlotinib -0.025 | [1] 0.053 | [3] -0.021 | [4] 0.062 | [7] -0.098 | [8] 0.066 | [9] -0.031

XRCC1 (UniProt P18887)
inactive: erlotinib 0.036 | [1] -0.392 | [2] 0.04 | [3] 0.046 | [4] 0.304 | [6] -0.035 | [7] 0.042 | [8] 0.043 | [9] 0.117

WARS1 (UniProt G3V5U1)
inactive: [2] -0.233 | [5] 0.187

TOM1L2 (UniProt Q6ZVM7)
Chain of UniProt Q6ZVM7 (Q6ZVM7 whole entry, looked up): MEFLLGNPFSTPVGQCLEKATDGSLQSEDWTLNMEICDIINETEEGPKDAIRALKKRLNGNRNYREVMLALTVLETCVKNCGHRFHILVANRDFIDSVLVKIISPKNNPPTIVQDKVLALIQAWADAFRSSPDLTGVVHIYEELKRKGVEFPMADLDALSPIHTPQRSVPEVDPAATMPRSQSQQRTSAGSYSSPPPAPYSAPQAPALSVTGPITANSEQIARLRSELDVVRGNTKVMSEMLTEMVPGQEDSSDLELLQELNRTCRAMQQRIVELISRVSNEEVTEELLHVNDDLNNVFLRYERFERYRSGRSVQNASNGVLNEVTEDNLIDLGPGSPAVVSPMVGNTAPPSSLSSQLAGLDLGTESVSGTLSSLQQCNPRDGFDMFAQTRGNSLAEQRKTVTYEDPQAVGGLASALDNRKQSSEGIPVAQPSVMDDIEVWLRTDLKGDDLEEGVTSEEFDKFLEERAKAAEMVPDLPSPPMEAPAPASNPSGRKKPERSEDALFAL
inactive: erlotinib -0.048 | [1] 0.06 | [2] 0.043 | [3] 0.013 | [4] 0.025 | [7] -0.026

TRIM23 (UniProt P36406)
Chain of UniProt P36406 (P36406 whole entry, looked up): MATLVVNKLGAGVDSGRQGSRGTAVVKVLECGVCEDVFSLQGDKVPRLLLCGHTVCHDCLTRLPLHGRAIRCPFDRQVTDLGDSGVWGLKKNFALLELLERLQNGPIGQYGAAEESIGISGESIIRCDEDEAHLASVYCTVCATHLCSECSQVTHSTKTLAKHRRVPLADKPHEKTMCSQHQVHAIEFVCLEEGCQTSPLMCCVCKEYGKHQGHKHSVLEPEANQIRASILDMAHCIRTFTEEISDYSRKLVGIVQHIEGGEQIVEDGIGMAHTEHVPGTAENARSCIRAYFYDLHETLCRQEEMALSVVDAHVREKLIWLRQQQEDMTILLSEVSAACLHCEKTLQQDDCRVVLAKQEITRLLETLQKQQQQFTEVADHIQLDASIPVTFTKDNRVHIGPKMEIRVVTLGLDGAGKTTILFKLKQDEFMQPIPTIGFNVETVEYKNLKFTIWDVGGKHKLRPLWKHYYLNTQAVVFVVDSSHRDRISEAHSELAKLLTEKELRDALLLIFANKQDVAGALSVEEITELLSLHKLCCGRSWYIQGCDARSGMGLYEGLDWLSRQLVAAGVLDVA
inactive: erlotinib 0.006 | [3] 0.075 | [5] -0.096 | [6] 0.061 | [8] -0.202 | [9] 0.161

VKORC1 (UniProt Q9BQB6)
inactive: erlotinib 0.048 | [1] -0.048 | [3] -0.019 | [4] 0.175 | [5] 0.113 | [6] 0.044 | [7] 0.151 | [8] -0.049 | [9] 0.005

UBE3B (UniProt Q7Z3V4)
inactive: [1] 0.018 | [2] 0.08 | [4] 0.121 | [5] 0.135 | [6] 0.064 | [7] -0.043 | [8] 0.395 | [9] 0.16

TXNRD1 isoform 7 (UniProt Q16881)
inactive: erlotinib 0.107 | [2] 0.1 | [3] -0.193 | [5] 0.199
